In PubChem BioAssay (NCATS):
Values joined by “and” are separate entries in the source; they are usually repeats but may differ in a detail not shown here. Equal entries are not always repeated. Records with an inconclusive call do not appear. Active and inactive are the calls of the source. Calls follow the shape of the full dose curve.

Assay: qHTS Assay for Lipid Storage Modulators (AID 1519); as to activity change, negative = inhibition: % is scaled to controls: 0 for no effect and ±100 for the full control effect
Conditions: Drosophila S3 cells, BODIPY lipid droplet/cell ratio, laser cytometry, cells loaded with oleic acid
Outline: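 Cells seeded at 5,000 per well were treated with compounds over a concentration series and loaded with oleic acid (400 uM, as added). Lipid droplet fluorescence (488 nm excitation, 500-530 nm channel) was read by laser-scanning cytometry and normalized to 20 uM Triacsin C.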

[1] = measured here: cell count channel max response
[2] = measured here: lipid channel max response

| Compound | activity change, negative = inhibition (at 57.5 µM (top of the series)) | max response [1] | max response [2] | activity change, negative = inhibition (at 25.7 µM (top of the series)) |
| --- | --- | --- | --- | --- |
| CC(Cc1cccc(C(F)(F)F)c1)NCCOC(=O)c1ccccc1 (stereo unspecified) | -1.3% (inactive) | -3.51% | -2.7% | – |
| C[C@H](O)C(=O)Nc1c(I)c(C(=O)NC(CO)CO)c(I)c(C(=O)NC(CO)CO)c1I | – | -8.47% | -9.62% | -3.5% (inactive) |
| CCN(CC)C(=O)N1CCN(C)CC1 | 4.02% (inactive) | -1.64% and 22.2% | 2.25% and 24.5% | -0.935% (inactive) |
| C[C@@H](CN(C)C)CN1c2ccccc2Sc2ccccc21 | – | -4.09% | -6.89% | -1.55% (inactive) |
| COc1c2occc2c(OC)c2c(=O)cc(C)oc12 | – | 3.81% | 5.65% | 2.26% (inactive) |
| C/C=C(/C(=C/C)c1ccc(O)cc1)c1ccc(O)cc1 | 15.3% (inactive) | 6.35% | 27.9% | – |
| CN1CCC(=C2c3ccccc3Sc3ccccc32)CC1 | 13.8% (inactive) | 3.5% and 5.85% | -0.527% and 23.3% | -2.77% (inactive) |
| CCn1cc(C(=O)O)c(=O)c2cnc(N3CCCC3)nc21 | – | -11.9% | -16.2% | -3.05% (inactive) |
| O=C1c2ccccc2C(=O)C1c1ccccc1 | 10.4% (inactive) | -13.1% and 15.4% | -14% and 33.1% | -0.708% (inactive) |
| CCCCOc1ccc(C(=O)CCN2CCCCC2)cc1 | -7.63% (inactive) | 0.252% | 0.832% | – |
| CN1CCN(C(c2ccccc2)c2ccccc2)CC1 | 7.26% (inactive) | -1.91% and 18% | -3.01% and 29.7% | -2.7% (inactive) |
| CCCCOc1cc(C(=O)NCCN(CC)CC)c2ccccc2n1 | 1.92% (inactive) | -8.72% and 19.1% | -8.39% and 23.8% | -1.17% (inactive) |
| CCN(CCCc1ccccc1)CCCc1ccccc1 | 3.79% (inactive) | 1.49% and 14.3% | -0.884% and 21.1% | -2.55% (inactive) |
| CN(C(=O)CN(CCO)CC(=O)N(C)C(C)(C)Cc1ccccc1)C(C)(C)Cc1ccccc1 | 4.59% (inactive) | -9.05% and 8.48% | -21.3% and 13.9% | -12.5% (inactive) |
| O=C(OCC(O)CO)c1ccccc1Nc1ccnc2cc(Cl)ccc12 (stereo unspecified) | 0.748% (inactive) | 5.57% | 7.83% | – |
| Nc1nc2ncc(CNc3ccc(C(=O)N[C@@H](CCC(=O)O)C(=O)O)cc3)nc2c(=O)[nH]1 | 8.45% (inactive) | -7.62% and 6.6% | -8.4% and 15.7% | -2.19% (inactive) |
